# Test results: article PMC12820563, “FoxP3 forms a head-to-head dimer in vivo and stabilizes its multimerization on adjacent microsatellites”
# Whole data set: some 16,000 sequences, median “rpm ratio (pull-down/input)” near 0.94, cut for the highest 2% near 1.7. Only a selection was taken, and the highest values are over-represented in it overall.
# Molecular target: T1, MBP-FoxP1dN (Mus musculus, UniProt P58462 326-579)
# T1 sequence: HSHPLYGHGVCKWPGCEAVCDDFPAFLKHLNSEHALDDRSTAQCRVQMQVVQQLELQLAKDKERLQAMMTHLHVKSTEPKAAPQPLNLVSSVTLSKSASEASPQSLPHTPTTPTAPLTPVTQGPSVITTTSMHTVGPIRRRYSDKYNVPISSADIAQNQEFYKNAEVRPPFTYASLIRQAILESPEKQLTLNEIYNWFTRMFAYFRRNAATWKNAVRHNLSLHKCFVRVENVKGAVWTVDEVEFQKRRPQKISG
# Assay: PD-seq (MBP pull-down with sequencing); 20 mM Tris-HCl pH 7.5, 100 mM NaCl, 1.5 mM MgCl2, 0.4 uM protein, 0.1 uM dsDNA library, 30 min, room temperature, amylose pull-down; high values mean tight binding
# Conditions: protein: recombinant; tags: His6-MBP; chain copies: 2; dsDNA, one strand shown
# Outline: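 His6-MBP-tagged mouse FoxP3 or FoxP1 fragment lacking the N-terminus, expressed in E. coli, was mixed at 0.4 µM with 0.1 µM Klenow-filled double-stranded degenerate DNA library. Incubation was 30 min at room temperature in Tris pH 7.5 buffer with NaCl and MgCl2. Complexes were caught on amylose resin and washed three times; DNA was released with proteinase K, PCR-barcoded and Illumina-sequenced. Binding is reads-per-million enrichment, pull-down over input, with replicates pooled.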
row,Sequence,binding signal
1,GATGATTGTTCTCCCAGCTGATGAATTATGTGTGTCGAGTAAACAAATTTTCCTAATCTTTCTGTTCAAGCGCCATCTAC,1.4 RPM ratio (pull-down/input)
2,GATGATTGTTCTCCCAGCTGATGAATTGCTTAGGTCGAGTAAACAAATTTTCCTAATCTTTCTGTTCAAGCGCCATCTAC,1.02 RPM ratio (pull-down/input)
3,GATGATTGTTCTCCCAGCTGATGAATTTTTTTCATCGAGTAAACAAATTTTCCTAATCTTTCTGTTCAAGCGCCATCTAC,1.02 RPM ratio (pull-down/input)
4,GATGATTGTTCTCCCAGCTGATGAATTATCTAGATCGAGTAAACAAATTTTCCTAATCTTTCTGTTCAAGCGCCATCTAC,0.863 RPM ratio (pull-down/input)
5,GATGATTGTTCTCCCAGCTGATGAATTAGCAACTTCGAGTAAACAAATTTTCCTAATCTTTCTGTTCAAGCGCCATCTAC,1.12 RPM ratio (pull-down/input)
6,GATGATTGTTCTCCCAGCTGATGAATTACTCACATCGAGTAAACAAATTTTCCTAATCTTTCTGTTCAAGCGCCATCTAC,1.28 RPM ratio (pull-down/input)
7,GATGATTGTTCTCCCAGCTGATGAATTTTTGACATCGAGTAAACAAATTTTCCTAATCTTTCTGTTCAAGCGCCATCTAC,1.09 RPM ratio (pull-down/input)
8,GATGATTGTTCTCCCAGCTGATGAATTCGATTCTTCGAGTAAACAAATTTTCCTAATCTTTCTGTTCAAGCGCCATCTAC,0.855 RPM ratio (pull-down/input)
9,GATGATTGTTCTCCCAGCTGATGAATTATAGTAGTCGAGTAAACAAATTTTCCTAATCTTTCTGTTCAAGCGCCATCTAC,0.985 RPM ratio (pull-down/input)
10,GATGATTGTTCTCCCAGCTGATGAATTTGGTACGTCGAGTAAACAAATTTTCCTAATCTTTCTGTTCAAGCGCCATCTAC,0.997 RPM ratio (pull-down/input)
11,GATGATTGTTCTCCCAGCTGATGAATTATCTGTGTCGAGTAAACAAATTTTCCTAATCTTTCTGTTCAAGCGCCATCTAC,1.03 RPM ratio (pull-down/input)
12,GATGATTGTTCTCCCAGCTGATGAATTGTTTTTGTCGAGTAAACAAATTTTCCTAATCTTTCTGTTCAAGCGCCATCTAC,2.31 RPM ratio (pull-down/input)
13,GATGATTGTTCTCCCAGCTGATGAATTTGCCGGATCGAGTAAACAAATTTTCCTAATCTTTCTGTTCAAGCGCCATCTAC,0.839 RPM ratio (pull-down/input)
14,GATGATTGTTCTCCCAGCTGATGAATTGTTTTGGTCGAGTAAACAAATTTTCCTAATCTTTCTGTTCAAGCGCCATCTAC,2.02 RPM ratio (pull-down/input)
15,GATGATTGTTCTCCCAGCTGATGAATTTATATTCTCGAGTAAACAAATTTTCCTAATCTTTCTGTTCAAGCGCCATCTAC,1.04 RPM ratio (pull-down/input)
16,GATGATTGTTCTCCCAGCTGATGAATTCGGAGCATCGAGTAAACAAATTTTCCTAATCTTTCTGTTCAAGCGCCATCTAC,1 RPM ratio (pull-down/input)
17,GATGATTGTTCTCCCAGCTGATGAATTCCTCTGATCGAGTAAACAAATTTTCCTAATCTTTCTGTTCAAGCGCCATCTAC,0.844 RPM ratio (pull-down/input)
18,GATGATTGTTCTCCCAGCTGATGAATTTGTTTATTCGAGTAAACAAATTTTCCTAATCTTTCTGTTCAAGCGCCATCTAC,2.89 RPM ratio (pull-down/input)
19,GATGATTGTTCTCCCAGCTGATGAATTGCAATGTTCGAGTAAACAAATTTTCCTAATCTTTCTGTTCAAGCGCCATCTAC,1.42 RPM ratio (pull-down/input)
20,GATGATTGTTCTCCCAGCTGATGAATTTCCTGTTTCGAGTAAACAAATTTTCCTAATCTTTCTGTTCAAGCGCCATCTAC,0.949 RPM ratio (pull-down/input)

row,Sequence,binding signal
1,GATGATTGTTCTCCCAGCTGATGAATTTAACTATTCGAGTAAACAAATTTTCCTAATCTTTCTGTTCAAGCGCCATCTAC,0.876 RPM ratio (pull-down/input)
2,GATGATTGTTCTCCCAGCTGATGAATTCTGCCCGTCGAGTAAACAAATTTTCCTAATCTTTCTGTTCAAGCGCCATCTAC,0.815 RPM ratio (pull-down/input)
3,GATGATTGTTCTCCCAGCTGATGAATTTTCTGTTTCGAGTAAACAAATTTTCCTAATCTTTCTGTTCAAGCGCCATCTAC,0.977 RPM ratio (pull-down/input)
4,GATGATTGTTCTCCCAGCTGATGAATTTACATAATCGAGTAAACAAATTTTCCTAATCTTTCTGTTCAAGCGCCATCTAC,1.76 RPM ratio (pull-down/input)
5,GATGATTGTTCTCCCAGCTGATGAATTGCATTCATCGAGTAAACAAATTTTCCTAATCTTTCTGTTCAAGCGCCATCTAC,1.46 RPM ratio (pull-down/input)
6,GATGATTGTTCTCCCAGCTGATGAATTGCTATTGTCGAGTAAACAAATTTTCCTAATCTTTCTGTTCAAGCGCCATCTAC,2.28 RPM ratio (pull-down/input)
7,GATGATTGTTCTCCCAGCTGATGAATTGTTGTGATCGAGTAAACAAATTTTCCTAATCTTTCTGTTCAAGCGCCATCTAC,2.32 RPM ratio (pull-down/input)
8,GATGATTGTTCTCCCAGCTGATGAATTGCATTGTTCGAGTAAACAAATTTTCCTAATCTTTCTGTTCAAGCGCCATCTAC,1.43 RPM ratio (pull-down/input)
9,GATGATTGTTCTCCCAGCTGATGAATTGTTTGTTTCGAGTAAACAAATTTTCCTAATCTTTCTGTTCAAGCGCCATCTAC,2.72 RPM ratio (pull-down/input)
10,GATGATTGTTCTCCCAGCTGATGAATTCGGTTTCTCGAGTAAACAAATTTTCCTAATCTTTCTGTTCAAGCGCCATCTAC,0.847 RPM ratio (pull-down/input)
11,GATGATTGTTCTCCCAGCTGATGAATTGCAACCATCGAGTAAACAAATTTTCCTAATCTTTCTGTTCAAGCGCCATCTAC,1.45 RPM ratio (pull-down/input)
12,GATGATTGTTCTCCCAGCTGATGAATTGTTGGTGTCGAGTAAACAAATTTTCCTAATCTTTCTGTTCAAGCGCCATCTAC,1.8 RPM ratio (pull-down/input)
13,GATGATTGTTCTCCCAGCTGATGAATTATATCTGTCGAGTAAACAAATTTTCCTAATCTTTCTGTTCAAGCGCCATCTAC,1.08 RPM ratio (pull-down/input)
14,GATGATTGTTCTCCCAGCTGATGAATTTTACGGATCGAGTAAACAAATTTTCCTAATCTTTCTGTTCAAGCGCCATCTAC,0.879 RPM ratio (pull-down/input)
15,GATGATTGTTCTCCCAGCTGATGAATTCGCACAATCGAGTAAACAAATTTTCCTAATCTTTCTGTTCAAGCGCCATCTAC,1.15 RPM ratio (pull-down/input)
16,GATGATTGTTCTCCCAGCTGATGAATTTGAGCTCTCGAGTAAACAAATTTTCCTAATCTTTCTGTTCAAGCGCCATCTAC,0.775 RPM ratio (pull-down/input)
17,GATGATTGTTCTCCCAGCTGATGAATTGTTATGTTCGAGTAAACAAATTTTCCTAATCTTTCTGTTCAAGCGCCATCTAC,2.01 RPM ratio (pull-down/input)
18,GATGATTGTTCTCCCAGCTGATGAATTACTGATTTCGAGTAAACAAATTTTCCTAATCTTTCTGTTCAAGCGCCATCTAC,1.24 RPM ratio (pull-down/input)
19,GATGATTGTTCTCCCAGCTGATGAATTGACCGCGTCGAGTAAACAAATTTTCCTAATCTTTCTGTTCAAGCGCCATCTAC,0.965 RPM ratio (pull-down/input)
20,GATGATTGTTCTCCCAGCTGATGAATTGTGTACATCGAGTAAACAAATTTTCCTAATCTTTCTGTTCAAGCGCCATCTAC,2 RPM ratio (pull-down/input)
